Out of some 48,000 compounds screened, about 13,000 (27%) showed an effect of 50% or more. Some of the results follow.

For this assay, the system named is Wolbachia pipientis. In words: Anti-Wolbachia Cell-Based Screen. Type of assay: functional. The arrangement: scale not given: in the data most compounds retested in dose-response had high values. Particulars: 5 µM.
On to `CCN(CC)C(=O)CNC(=O)c1cnc(-c2ccccc2)nc1`, for which the “Percent Effect” value is recorded as 0.8892%.
Under `Cc1cc(CNC(=O)N2CCN(c3nc(C)c(C)s3)CC2)no1` stands -6.921%.
As for `CCCc1c(C(=O)N2CCN(c3cnccn3)CC2)cnn1C`, the figure is 10.15%; as for `CCOc1cncc(NCCc2nnc3ccccn23)n1`, -20.41%; as for `COc1cccc(N2CCN(C(=O)C(O)c3cccc(Cl)c3)CC2=O)c1` (stereo not given), -25.1%.
For `CC(=O)c1ccc(N2CCCC(CO)(Cc3ccccc3C)C2)nc1` (stereo not given), the “Percent Effect” value is -1.793%.
As for `C=C(C)COc1ccccc1C(=O)N1CCC2(CC1)CN(C)CCN2C`, the figure is 12.34%; as for `CC(C)[C@@H]1CN(CCOc2ccc(Cl)cc2)C[C@H]1NS(C)(=O)=O`, 1.84%.
Under `Nc1cc(C(=O)NC2CCCN(CCCc3ccccc3)C2)ccn1` (stereo not given) stands 96.33%; under `Cc1ccc(N2CC[C@H]3O[C@@H](C(=O)N4CCCO4)CC[C@H]32)nn1.O=C(O)C(F)(F)F`, 88.3%.
As for `COc1ccc(C(=O)N2CCCC(C)C2)cc1F` (stereo not given), the figure is 8.733%; as for `O=C(c1cncs1)N1CCc2[nH]nc(Nc3ccccc3)c2C1`, 117.5%.
Consider `CN(C)C(=O)N1CCN(C(=O)c2ccccc2)CC2(CNC(=O)C2)C1` (stereo not given), for which the “Percent Effect” value is listed as 9.343%.
As for `CC(=O)NCc1ccc(S(=O)(=O)NC(=O)c2ccc3c(c2)COC3)cc1`, the figure is -5.848%.
As for `O=C(O)C(F)(F)F.O=C(c1ccco1)N1CC2(CCNCC2)c2cc(Cl)ccc21`, the figure is 104.6%.
Under `CCc1cnc(N2C[C@H]3C[C@H](C(=O)NCC(C)C)[C@@H](C2)O3)nc1` stands -2.395%; under `CC(=O)N1CCCN(C(=O)NCCCc2cn[nH]c2C)CC1`, 5.241%; under `Cc1ccc(C(=O)N2CCC(c3noc(-c4cccnc4)n3)CC2)cn1`, 104.3%.
`CSc1ncc(CNC(C)c2cnn(-c3ccccc3)c2C)cn1` (stereo not given): the “Percent Effect” value is given as 31.2%.
Turning to `Cc1nc(CC(=O)N2CCN(c3ccc(N(C)C)cc3)CC2)cs1`, the “Percent Effect” value is -7.561%.
As to `N#CC1(C(=O)N2CCN(Cc3ccon3)CC2)CCC1`, the “Percent Effect” value was -11.71%.
As for `Cc1ccccc1S(=O)(=O)NC(=O)C1(c2ccccc2)CCC1`, the figure is 93.86%; as for `Cc1noc(CN(Cc2cccs2)C2CCS(=O)(=O)C2)n1` (stereo not given), 99.33%.
As for `Cc1nc(C2CCN(S(=O)(=O)c3ccc(Cl)cc3)CC2)n[nH]1`, the figure is 2.775%.
For `Cc1noc(-c2ccc(N(C)Cc3nccs3)nc2)n1`, the “Percent Effect” value was -5.626%.
Under `COc1ccnc(N2CCCN(C(=O)CCc3cnn(C)c3)CC2)n1` stands -25.81%.
For `CCn1cnnc1CNC(=O)NCC(O)c1ccc(OC)cc1` (stereo not given), the “Percent Effect” value was 3.56%.
Under `O=C(NCCCN1CCOCC1)C(OC1CCCC1)c1ccccc1` (stereo not given) stands -5.979%; under `CCCC(C)CN1CCC(n2cc(C3CCCC3)nn2)CC1` (stereo not given), 0.2453%; under `Cl.c1nc(N2CCOCC2)ncc1-c1cncn1CCCN1CCCCC1`, 140.4%.
On to `Cn1cc(-c2ccc(C3CCCCN3Cc3cccnc3)cn2)cn1` (stereo not given), for which the “Percent Effect” value came out at 97.17%.
Consider `CC(C)n1nc(CNc2ncccn2)c2c1CN(S(C)(=O)=O)CC2`, for which the “Percent Effect” value was 3.209%.
On to `COc1ccc(-c2noc([C@@H](C)NC(=O)CC(C)C)c2C(=O)O)cc1`, for which the “Percent Effect” value is on record as 0.3938%.
As to `CCC(C)(C)C(=O)NCCCOC1CCOC1` (stereo not given), the “Percent Effect” value stood at -11.1%.
Under `Cl.O=C(Nc1cccc(CNCc2csc(Br)c2)c1)C1CC1` stands 8.664%; under `CC(C)[C@H]1CN(c2ccncc2)C[C@@H]1NS(=O)(=O)N(C)C`, 113.1%; under `Cc1ccoc1C(=O)NC1CCN(Cc2cccc3c2OCCO3)CC1`, 4.934%.
Under `O=C(O)C(F)(F)F.O=S(=O)(N[C@@H]1CCO[C@]2(CCN(CC3CCOCC3)C2)C1)C1CC1` stands -3.129%; under `O=C(NCCCN1CCN(c2ncccn2)CC1)NCC1CCOC1` (stereo not given), 1.135%; under `Cc1ccc(CNS(=O)(=O)CCCC#N)cc1F`, 111.5%.
In the case of `CCCN1CCC(NN2CCN(C)CC2)CC1`, the “Percent Effect” value came to 6.891%.
Under `Cc1nnc(SCCC(=O)N(C)Cc2ccc(F)cc2F)[nH]1` stands 2.141%; under `c1cc(-c2cnc(NC3CC3)nc2[C@H]2CCCO2)ccn1`, 171.5%; under `CC(C(=O)NC1CC1)S(=O)(=O)c1cc2c(cc1Cl)OCCO2` (stereo not given), -15.14%.
Consider `CC(c1cccc(-c2cn(Cc3ccoc3)nn2)c1)N(C)C` (stereo not given), for which the “Percent Effect” value is on record as -9.392%.
As for `O=C(c1nc(=O)[nH][nH]1)N1CCCC(c2cc(C(F)(F)F)[nH]n2)C1` (stereo not given), the figure is -1.931%.
As to `CC(C)c1nc2oc(C(=O)N3CCOCC3)c(N)c2c2c1CCCC2`, the “Percent Effect” value is reported as 100.5%.
As for `Cc1cnccc1N1CCN(C(=O)CCCN2CCCCC2)CC1`, the figure is -8.637%; as for `CCC(C)N(Cc1c[nH]c(C)n1)Cc1ccccc1Cl` (stereo not given), 9.271%.
Under `COc1ccc(-n2ncc(C(C)NC3CCSCC3)c2C)cc1` (stereo not given) stands -4.294%.
In the case of `CCn1nnnc1-c1cccc(NC(=O)CCc2cnn(C)c2)c1`, the “Percent Effect” value is reported as -3.137%.
In the case of `COc1ccccc1C1CCN(C(=O)c2ncccc2OC(C)C)C1` (stereo not given), the “Percent Effect” value is 1.547%.
As for `CN(C)CCOCc1nnc2n1CCN(Cc1ccco1)CC2.O=C(O)C(F)(F)F.O=C(O)C(F)(F)F`, the figure is 99.11%; as for `O=C(CNc1cccc(S(=O)(=O)C(F)F)c1)Nc1ccccc1`, 9.714%; as for `Cc1nnc(CN2CCOC(c3ccc(Cl)c(Cl)c3)C2)o1` (stereo not given), 7.568%.
As for `CN1CCN(C(=O)c2cc[nH]c(=O)c2)Cc2ccccc21`, the figure is 113.6%; as for `CC(C)S(=O)(=O)CCN1CCN(C(C#N)c2ccccc2)CC1` (stereo not given), 88.63%; as for `CC(=O)c1c(F)cccc1NC1CCN(S(=O)(=O)C2CC2)CC1`, 15.22%.
In the case of `O=C(NCc1ccccc1CN1CCCCCC1)Nc1nncs1`, the “Percent Effect” value worked out at -11.94%.
Under `COc1ccccc1NC(=O)NCC(O)c1ccc(F)cc1F` (stereo not given) stands 114.6%; under `CCc1csc(C2CCCN(C(=O)c3ccncc3)C2)n1` (stereo not given), 12.22%; under `CCNC(=O)Nc1cccc(F)c1C(=O)NC1CCCC1`, 2.869%.
Under `COc1c(C2CCCN2C(=O)Cc2c(C)noc2C)c(C)nn1C` (stereo not given) stands -5.371%; under `COc1ccc(C2=CNC(C(F)(F)F)=CC2N)cc1` (stereo not given), 99.44%.
As for `CCC(=O)N1CCc2nc3cc(OC)c(OC)cc3c(=O)n2CC1`, the figure is -9.574%; as for `C[S+]([O-])c1nncn1CC(=O)c1ccc(Br)cc1` (stereo not given), -5.183%; as for `CC(C)(O)CCc1cccc(C(=O)N2CCC3(CCOCC3)CC2)c1`, -3.198%.
As for `Cc1cccc(-c2noc(CN3CC(n4cc(C)cn4)C3)n2)c1`, the “Percent Effect” value is recorded as 6.599%.
As for `Cc1nc(N2CCC(C(O)c3nccn3C)CC2)c2sccc2n1` (stereo not given), the figure is -1.351%; as for `Cc1nn(CC(C)C)c(N(C)C)c1CNCc1cc2ccccc2[nH]1`, 5.6%.
Regarding `CCOC(=O)CCNC(=O)N1CCCC(CNC(=O)c2cccs2)C1` (stereo not given), the “Percent Effect” value is given as -0.8406%.
Under `O=C(N1CCCC1)N1CCO[C@H]2[C@@H](OCc3cccnc3)CC[C@@H]21.O=C(O)C(F)(F)F` stands -4.224%; under `CNC(=O)[C@@]12CCCN(c3ncccn3)[C@@H]1CN(c1ncc(F)cn1)C2`, 0.8573%; under `CC(=O)Nc1nc(-c2ccc(F)cc2)c[nH]1`, 8.711%.
Under `COc1cc(C)c(CNC(C)c2csc(C3CC3)n2)cc1OC` (stereo not given) stands 30.24%.
Under `COc1ccc(OC)c(-c2csc(-c3cccc(C(=O)O)c3)n2)c1` stands -14.75%; under `Cc1cnc(C(C)(C)NC(=O)NCc2cccnc2OC(C)C)s1`, -10.8%.
As for `Cc1ccnc(C(NC(=O)c2sc(C)nc2C)C2CC2)n1` (stereo not given), the “Percent Effect” value amounted to -13.48%.
Under `Cc1cccc(C(=O)N2CCn3cc(CNC(=O)CC4CC4)nc3C2)n1` stands 2.995%; under `NC(=O)CC1CCN(C(=O)NCC2(c3ccccc3F)CC2)CC1`, 3.443%; under `CCn1nc(C)cc1C(=O)N1C[C@@H]2C[C@@H](c3nc(C)cs3)O[C@@H]2C1`, 100.8%.
Turning to `CC(C)c1nnc2n1CCN(C(=O)c1ccc3c(c1)COC3)C2`, the “Percent Effect” value turned out to be 4.471%.
As for `N#CCc1ccc(OCC(=O)NS(=O)(=O)c2ccc(Br)s2)cc1`, the figure is -7.056%; as for `O=C(NC1CC1)N1CCOCC2(CCN(Cc3cccs3)C2)C1.O=C(O)C(F)(F)F` (stereo not given), 89.31%.
Under `O=C(O)CC1CN(S(=O)(=O)c2cccc(F)c2)c2ccccc21` (stereo not given) stands -14.9%.
Under `O=C(O)c1ccccc1-c1c(-c2ccccc2)ncn1C[C@H]1CCCN1` stands -12.22%.
Regarding `Cc1nonc1C(=O)N1CC[C@@]2(O)CCN(C3CCCCC3)C[C@H]2C1`, the “Percent Effect” value is on record as -5.278%.
In the case of `N#Cc1c(C2CC2)cc(-c2ccc(O)cc2)nc1N`, the “Percent Effect” value is given as -0.3878%.
As for `Cc1cnccc1-c1cnn(CCNC(=O)C(C)(C)C)c1C1CC1.Cl`, the “Percent Effect” value is reported as 128.5%.
As for `Cc1ccc(CC(=O)N2CCCC(c3cc(C)[nH]n3)C2)cn1` (stereo not given), the figure is -0.4689%; as for `CC(=O)N1CCOC2(CCCN(Cc3ccc(Cl)c(C(F)(F)F)c3)C2)C1` (stereo not given), -8.143%; as for `FC1(F)CCN(c2ccccc2)CC12CCN(c1ncccn1)C2` (stereo not given), 4.725%.
As for `CCc1csc(C2CCCN(C(=O)c3ccc4c(c3)OCO4)C2)n1` (stereo not given), the figure is -10.1%; as for `CN1C[C@@H](O)[C@]2(CCN(C(=O)OCc3ccccc3)C2)S1(=O)=O`, 96.78%; as for `CC1CCN(c2ncc3c(n2)CN(c2ccccc2)C3=O)CC1`, -3.671%.
